# How the values were obtained:
# Test in all cases: yeast three-hybrid, YBZ-1, SC-Leu-His + 0.5 mM 3-AT, 4 days
# Details in all cases: tags: N-Gal4 AD-HA kept; label: inside an RPR1-promoter hybrid RNA with tandem MS2 sites; ssRNA
# PUM1 PUF domain R1-TFR = PUM1 PUF domain R1-TFR (Homo sapiens, UniProt Q14671 828-1176, S863T;R864F;Q867R)
# Procedure, shortened: (§1)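 Matching RNA elements and Pumilio-1 PUF domain libraries, randomized at the three base-contacting residues of every repeat, were co-expressed from a centromeric plasmid in strain YBZ-1 (LexA–MS2 coat fusion, HIS3 reporter). The repeat regions were PCR-amplified and Illumina-sequenced from cells grown four days on SC-Leu (input) or SC-Leu-His + 0.5 mM 3-AT (selection). The interaction score is the log change in variant frequency from input to selection. It is computed in log2, with a pseudocount of 1 for absent variants.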
# PUM1 PUF domain R1-CIR = PUM1 PUF domain R1-CIR (Homo sapiens, UniProt Q14671 828-1176, S863C;R864I;Q867R)
# Chain of PUM1 PUF domain R1-CIR (Q14671 828-1176 S863C/R864I/Q867R): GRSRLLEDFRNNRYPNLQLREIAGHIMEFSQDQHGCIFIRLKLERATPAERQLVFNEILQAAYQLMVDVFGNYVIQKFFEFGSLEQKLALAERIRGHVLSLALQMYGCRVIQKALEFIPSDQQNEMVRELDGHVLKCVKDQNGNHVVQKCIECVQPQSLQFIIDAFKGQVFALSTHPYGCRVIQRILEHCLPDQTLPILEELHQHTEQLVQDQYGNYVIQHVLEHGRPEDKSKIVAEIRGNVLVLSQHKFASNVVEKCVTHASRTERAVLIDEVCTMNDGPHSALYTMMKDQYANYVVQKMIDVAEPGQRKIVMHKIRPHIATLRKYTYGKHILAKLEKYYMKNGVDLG
# Procedure, shortened: as §1
# PUM1 PUF domain R1-KRQ = PUM1 PUF domain R1-KRQ (Homo sapiens, UniProt Q14671 828-1176, S863K)
# Chain of PUM1 PUF domain R1-KRQ (Q14671 828-1176 S863K): as the sequence (Q14671 828-1176 S863C/R864I/Q867R) above, with C36K, I37R, R40Q counted along it
# Procedure, shortened: as §1
# PUM1 PUF domain R4-CNS = PUM1 PUF domain R4-CNS (Homo sapiens, UniProt Q14671 828-1176, N971C;H972N;Q975S)
# Chain of PUM1 PUF domain R4-CNS (Q14671 828-1176 N971C/H972N/Q975S): as the sequence (Q14671 828-1176 S863C/R864I/Q867R) above, with C36S, I37R, R40Q, N144C, H145N, Q148S counted along it
# Procedure, shortened: as §1
# PUM1 PUF domain R4-RMA = PUM1 PUF domain R4-RMA (Homo sapiens, UniProt Q14671 828-1176, N971R;H972M;Q975A)
# Chain of PUM1 PUF domain R4-RMA (Q14671 828-1176 N971R/H972M/Q975A): as the sequence (Q14671 828-1176 S863C/R864I/Q867R) above, with C36S, I37R, R40Q, N144R, H145M, Q148A counted along it
# Procedure, shortened: as §1
# PUM1 PUF domain R8-KRW = PUM1 PUF domain R8-KRW (Homo sapiens, UniProt Q14671 828-1176, N1122K;Y1123R;Q1126W)
# Chain of PUM1 PUF domain R8-KRW (Q14671 828-1176 N1122K/Y1123R/Q1126W): as the sequence (Q14671 828-1176 S863C/R864I/Q867R) above, with C36S, I37R, R40Q, N295K, Y296R, Q299W counted along it
# Procedure, shortened: as §1
# PUM1 PUF domain R5-RRW = PUM1 PUF domain R5-RRW (Homo sapiens, UniProt Q14671 828-1176, C1007R;Q1011W)
# Chain of PUM1 PUF domain R5-RRW (Q14671 828-1176 C1007R/Q1011W): as the sequence (Q14671 828-1176 S863C/R864I/Q867R) above, with C36S, I37R, R40Q, C180R, Q184W counted along it
# Procedure, shortened: as §1
# PUM1 PUF domain R7-QND = PUM1 PUF domain R7-QND (Homo sapiens, UniProt Q14671 828-1176, S1079Q;E1083D)
# Chain of PUM1 PUF domain R7-QND (Q14671 828-1176 S1079Q/E1083D): as the sequence (Q14671 828-1176 S863C/R864I/Q867R) above, with C36S, I37R, R40Q, S252Q, E256D counted along it
# Procedure, shortened: as §1
# PUM1 PUF domain R8-PFV = PUM1 PUF domain R8-PFV (Homo sapiens, UniProt Q14671 828-1176, N1122P;Y1123F;Q1126V)
# Chain of PUM1 PUF domain R8-PFV (Q14671 828-1176 N1122P/Y1123F/Q1126V): as the sequence (Q14671 828-1176 S863C/R864I/Q867R) above, with C36S, I37R, R40Q, N295P, Y296F, Q299V counted along it
# Procedure, shortened: as §1
# PUM1 PUF domain R8-HWK = PUM1 PUF domain R8-HWK (Homo sapiens, UniProt Q14671 828-1176, N1122H;Y1123W;Q1126K)
# Chain of PUM1 PUF domain R8-HWK (Q14671 828-1176 N1122H/Y1123W/Q1126K): as the sequence (Q14671 828-1176 S863C/R864I/Q867R) above, with C36S, I37R, R40Q, N295H, Y296W, Q299K counted along it
# Procedure, shortened: as §1
# PUM1 PUF domain R5-KNA = PUM1 PUF domain R5-KNA (Homo sapiens, UniProt Q14671 828-1176, C1007K;R1008N;Q1011A)
# Chain of PUM1 PUF domain R5-KNA (Q14671 828-1176 C1007K/R1008N/Q1011A): as the sequence (Q14671 828-1176 S863C/R864I/Q867R) above, with C36S, I37R, R40Q, C180K, R181N, Q184A counted along it
# Procedure, shortened: as §1
# PUM1 PUF domain R5-QIR = PUM1 PUF domain R5-QIR (Homo sapiens, UniProt Q14671 828-1176, C1007Q;R1008I;Q1011R)
# Chain of PUM1 PUF domain R5-QIR (Q14671 828-1176 C1007Q/R1008I/Q1011R): as the sequence (Q14671 828-1176 S863C/R864I/Q867R) above, with C36S, I37R, R40Q, C180Q, R181I, Q184R counted along it
# Procedure, shortened: as §1
# PUM1 PUF domain R5-RTL = PUM1 PUF domain R5-RTL (Homo sapiens, UniProt Q14671 828-1176, C1007R;R1008T;Q1011L)
# Chain of PUM1 PUF domain R5-RTL (Q14671 828-1176 C1007R/R1008T/Q1011L): as the sequence (Q14671 828-1176 S863C/R864I/Q867R) above, with C36S, I37R, R40Q, C180R, R181T, Q184L counted along it
# Procedure, shortened: as §1
# Chain of PUM1 PUF domain R1-TFR (Q14671 828-1176 S863T/R864F/Q867R): as the sequence (Q14671 828-1176 S863C/R864I/Q867R) above, with C36T, I37F counted along it
sequence,measurement,setting,value
GGCUAGAACUAGUGGAUCCCCCGGCGCCCGGCGGCUCGAGCCCGGGUAAGUGUAAAUCGUCUGCAUGCCGCCGGGCGCCAUGCCUGCAGGUCGACUCUAGAAAACAUG,binding signal,PUM1 PUF domain R1-TFR,6.07 log2 enrichment (interaction score)
same,binding signal,PUM1 PUF domain R1-CIR,4.43 log2 enrichment (interaction score)
same,binding signal,PUM1 PUF domain R1-KRQ,5.97 log2 enrichment (interaction score)
GGCUAGAACUAGUGGAUCCCCCGGCGCCCGGCGGCUCGAGCCCGGGUAAGUGUAAAUUGUCUGCAUGCCGCCGGGCGCCAUGCCUGCAGGUCGACUCUAGAAAACAUG,binding signal,PUM1 PUF domain R1-CIR,0.87 log2 enrichment (interaction score)
GGCUAGAACUAGUGGAUCCCCCGGCGCCCGGCGGCUCGAGCCCGGGUAAGUGUACAUAGUCUGCAUGCCGCCGGGCGCCAUGCCUGCAGGUCGACUCUAGAAAACAUG,binding signal,PUM1 PUF domain R4-CNS,2.9 log2 enrichment (interaction score)
GGCUAGAACUAGUGGAUCCCCCGGCGCCCGGCGGCUCGAGCCCGGGUAAGUGUAAAUAGUCUGCAUGCCGCCGGGCGCCAUGCCUGCAGGUCGACUCUAGAAAACAUG,binding signal,PUM1 PUF domain R4-RMA,4.05 log2 enrichment (interaction score)
same,binding signal,PUM1 PUF domain R4-CNS,0.73 log2 enrichment (interaction score)
same,binding signal,PUM1 PUF domain R8-KRW,1.73 log2 enrichment (interaction score)
same,binding signal,PUM1 PUF domain R5-RRW,0.79 log2 enrichment (interaction score)
same,binding signal,PUM1 PUF domain R7-QND,3.96 log2 enrichment (interaction score)
same,binding signal,PUM1 PUF domain R8-PFV,1.89 log2 enrichment (interaction score)
same,binding signal,PUM1 PUF domain R8-HWK,2.36 log2 enrichment (interaction score)
GGCUAGAACUAGUGGAUCCCCCGGCGCCCGGCGGCUCGAGCCCGGGUAAGCGUAAAUAGUCUGCAUGCCGCCGGGCGCCAUGCCUGCAGGUCGACUCUAGAAAACAUG,binding signal,PUM1 PUF domain R8-KRW,3.21 log2 enrichment (interaction score)
same,binding signal,PUM1 PUF domain R8-PFV,2.24 log2 enrichment (interaction score)
same,binding signal,PUM1 PUF domain R8-HWK,2.42 log2 enrichment (interaction score)
GGCUAGAACUAGUGGAUCCCCCGGCGCCCGGCGGCUCGAGCCCGGGUAAGUGUCAAUAGUCUGCAUGCCGCCGGGCGCCAUGCCUGCAGGUCGACUCUAGAAAACAUG,binding signal,PUM1 PUF domain R5-KNA,2.79 log2 enrichment (interaction score)
same,binding signal,PUM1 PUF domain R5-RRW,3.43 log2 enrichment (interaction score)
same,binding signal,PUM1 PUF domain R5-QIR,3.55 log2 enrichment (interaction score)
same,binding signal,PUM1 PUF domain R5-RTL,2.38 log2 enrichment (interaction score)
